Source: PubChem (The Scripps Research Institute Molecular Screening Center)
This is a sample that favours compounds with a hit; in the whole collection about 0.9% have one here.
TR-FRET SRC-2 ct: TR-FRET signal artefacts, primary screen, artefact control for PPARgamma SRC-2 agonist project, biochemical; AID 1049, 2008; TR-FRET artefact counter-screen; active compounds read high; TR-FRET ratio at 8 µM; actives 0.4% (n = 200,000)
SRC1 TRFRET art: TR-FRET detection interference compounds, primary screen, artefact control for PPARgamma SRC-1 recruitment agonists, biochemical, TR-FRET emission ratio; TR-FRET detection artefact counter-screen; active compounds read high; TR-FRET ratio at 8 µM; AID 1051, 2008; actives 0.34% (n = 99,000); in the data active = TR-FRET ratio above about 2300
SRC3 TRFRET art: TR-FRET detection interference compounds, artefact control for PPARgamma SRC-3 recruitment agonists, biochemical, TR-FRET ratio; TR-FRET artefact counter-screen, PPARgamma/SRC-3 format; active compounds read high; TR-FRET ratio at 8 µM; actives 0.39% (n = 99,000)
PPARg SRC2 recr: agonists of PPARg-SRC-2 recruitment, primary screen, biochemical, HTS; activation, % at 8 µM; AID 1032, 2008; actives 0.34% (n = 200,000); PPARgamma LBD-SRC-2 recruitment; in the data active = activation above about 22%
PPARg SRC-3 ag: PPARgamma agonists recruiting SRC-3 coactivator, primary screen, biochemical; Peroxisome proliferator-activated receptor gamma (Homo sapiens), P37231; biochemical PPARgamma/SRC-3 coactivator recruitment assay; activation, % at 8 µM; actives 0.26% (n = 200,000); AID 731, 2007; in the data active = activation above about 23%
PPARg SRC-1 ag: PPARgamma agonists recruiting SRC-1 coactivator, primary screen, biochemical. actives 0.41% (n = 200,000). activation, % at 8 µM. PPARgamma-SRC-1 coactivator recruitment biochemical assay. Peroxisome proliferator-activated receptor gamma (Homo sapiens), P37231; in the data active = activation above about 19%
PPARg SRC2 conf: agonists of PPARgamma SRC-2 coactivator recruitment, confirmation, biochemical, HTS. actives 52% (n = 790). shares compounds with PPARg SRC-3 ag. biochemical SRC-2 recruitment by PPARgamma. activation, % at 8 µM; in the data active = activation above about 22%
PPARg SRC1 ag: PPARgamma agonists recruiting SRC-1 coactivator, confirmation, biochemical. shares compounds with PPARg SRC-3 ag. PPARgamma–SRC-1 coactivator recruitment biochemical assay. activation, % at 8 µM. actives 43% (n = 790). AID 1300, 2008; in the data active = activation above about 20%
PPARg SRC3 conf: PPARgamma-driven SRC-3 coactivator recruitment agonists, confirmation, biochemical. shares compounds with PPARg SRC-3 ag. AID 1301, 2008. activation, % at 8 µM. biochemical PPARgamma-SRC-3 coactivator recruitment, agonist mode. actives 29% (n = 790); in the data active = activation above about 24%
Each line names hits and unclear results; the compound was inactive in the other large screens (follow-up assays come after a bar, where shown). Cut-off read from the data, not from the text of the source, unless noted: active = TR-FRET ratio above about 2000; inactive = the rest.

Cc1ccccc1-c1n[nH]c(=S)o1	TR-FRET SRC-2 ct 3075, PPARg SRC2 recr 67, PPARg SRC-3 ag 79, PPARg SRC-1 ag 46 (no result: SRC1 TRFRET art, SRC3 TRFRET art) | PPARg SRC2 conf 50 | PPARg SRC1 ag 34 | PPARg SRC3 conf 36
Nc1ccc(-c2nc3ccc(N)cc3[nH]2)cc1	PPARg SRC-1 ag 31 | PPARg SRC2 conf inactive | PPARg SRC1 ag inactive | PPARg SRC3 conf inactive
O=C(CSc1ncnc2c1oc1ccccc12)N1CCCc2ccccc21	TR-FRET SRC-2 ct 1981, PPARg SRC2 recr 39.9, PPARg SRC-3 ag 39.5 (no result: SRC1 TRFRET art, SRC3 TRFRET art) | PPARg SRC2 conf 30.9 | PPARg SRC1 ag 24.0 | PPARg SRC3 conf inactive
CCOC(=O)CCC(NC(=O)c1ccc(NCN2C(=O)c3ccccc3C2=O)cc1)C(=O)OCC (stereo not drawn)	PPARg SRC-1 ag 29 (no result: SRC1 TRFRET art, SRC3 TRFRET art) | PPARg SRC2 conf inactive | PPARg SRC1 ag 28 | PPARg SRC3 conf inactive
O=C(COC(=O)CSCc1ccccc1)NCc1ccccc1	none
O=C(C1=C(O)C(=O)N(CCN2CCOCC2)C1c1cccnc1)c1cc2ccccc2o1 (stereo not drawn)	none (no result: SRC1 TRFRET art, SRC3 TRFRET art)
COc1ccc(C2C(C(=O)c3cccs3)=C(O)C(=O)N2c2nncs2)cc1 (stereo not drawn)	PPARg SRC-3 ag 26, PPARg SRC-1 ag 27 (no result: SRC1 TRFRET art, SRC3 TRFRET art) | PPARg SRC2 conf 24 | PPARg SRC1 ag inactive | PPARg SRC3 conf inactive
CC(=O)c1cccc(NC(=O)COc2ccccc2C(=O)c2cc(C#N)c(=O)n(C3CCCCC3)c2)c1	none
CCOc1ccccc1N(CC(=O)NCCSc1ccccc1)S(C)(=O)=O	none
O=C(NC1CC(=O)c2sccc21)c1ccc(Cl)cc1Cl (stereo not drawn)	none
C#CCn1cc(/C=N/Nc2nc3ccccc3[nH]2)c2ccccc21	SRC1 TRFRET art 2389, PPARg SRC2 recr 30 | PPARg SRC2 conf inactive | PPARg SRC1 ag inactive | PPARg SRC3 conf inactive
Cc1cccc2c(C(=O)n3cccn3)cc(-c3ccccc3Cl)nc12	none
O=C(CSc1ncnc2c1oc1ccccc12)NCc1ccco1	TR-FRET SRC-2 ct 3393, PPARg SRC2 recr 91.8, PPARg SRC-3 ag 106.5, PPARg SRC-1 ag 91.5 (no result: SRC1 TRFRET art, SRC3 TRFRET art) | PPARg SRC2 conf 64.7 | PPARg SRC1 ag 47.0 | PPARg SRC3 conf 43.9
O=S(=O)(c1ccc(NC(=S)N/N=C/c2c3ccccc3cc3ccccc23)cc1)N1CCOCC1	none
Cc1nnc(N2C(=O)C(O)=C(C(=O)c3ccco3)C2c2ccc(C(C)C)cc2)s1 (stereo not drawn)	TR-FRET SRC-2 ct 2173, SRC1 TRFRET art 2626, SRC3 TRFRET art 2243, PPARg SRC2 recr 33, PPARg SRC-1 ag 27 | PPARg SRC2 conf inactive | PPARg SRC1 ag inactive | PPARg SRC3 conf inactive
S=C(Nc1ccc(Cl)c(Cl)c1)NC1CCCCC1	none (no result: SRC1 TRFRET art, SRC3 TRFRET art)
Oc1ccc(Br)cc1C=Nc1cccn2cc(-c3ccccc3)nc12	PPARg SRC2 recr 23 | PPARg SRC2 conf inactive | PPARg SRC1 ag inactive | PPARg SRC3 conf inactive
O=C(CN1C(=O)c2ccccc2S1(=O)=O)Nc1ccccc1	none (no result: SRC1 TRFRET art, SRC3 TRFRET art)
CN(C)c1ccc(N/C=C/C(=O)C(C)(C)C)cc1	TR-FRET SRC-2 ct 2723, PPARg SRC2 recr 81, PPARg SRC-3 ag 70 (no result: SRC1 TRFRET art, SRC3 TRFRET art) | PPARg SRC2 conf inactive | PPARg SRC1 ag inactive | PPARg SRC3 conf inactive
O=C(Nc1nc(=O)c2ccccc2s1)c1ccc(Cl)cc1	PPARg SRC-1 ag 20 (no result: SRC1 TRFRET art, SRC3 TRFRET art) | PPARg SRC2 conf inactive | PPARg SRC1 ag inactive | PPARg SRC3 conf inactive
Cc1cccc2cc(CN(Cc3ccc(F)cc3)Cc3nnnn3C3CCCC3)c(=O)[nH]c12	TR-FRET SRC-2 ct 4917, PPARg SRC2 recr 112, PPARg SRC-3 ag 62 (no result: SRC1 TRFRET art, SRC3 TRFRET art) | PPARg SRC2 conf inactive | PPARg SRC1 ag inactive | PPARg SRC3 conf inactive
O=C(CCc1nnc(-c2ccccc2)o1)NCc1cc(F)ccc1F	none
Cc1cc(=O)[nH]c2c1c(C)nn2C1CCCCC1	none (no result: SRC1 TRFRET art, SRC3 TRFRET art)
NS(=O)(=O)c1ccc(N/C=C\C(=O)c2ccc(F)cc2)cc1	none
CC1(C)CC(=NNC(=O)c2n[nH]c3c2CCC3)CC(C)(C)N1	none
OCC(O)/C=N/Nc1nc(N2CCCCC2)nc(N2CCCCC2)n1 (stereo not drawn)	none
C=CCOc1ccc(C2C(C(=O)c3cccs3)=C(O)C(=O)N2c2nnc(C)s2)cc1 (stereo not drawn)	none (no result: SRC1 TRFRET art, SRC3 TRFRET art)
CCOC(=O)Cc1csc(NC(=O)c2sc3nc4c(C)cc(C)cc4cc3c2N)n1	PPARg SRC-3 ag 27 (no result: SRC1 TRFRET art, SRC3 TRFRET art) | PPARg SRC2 conf inactive | PPARg SRC1 ag inactive | PPARg SRC3 conf inactive
Cc1cccc[n+]1C1C(c2ccccc2)C(C#N)=C(C(=C=[N-])C#N)NC1(O)C1CC1 (stereo not drawn)	TR-FRET SRC-2 ct 2096, PPARg SRC2 recr 26, PPARg SRC-3 ag 29 (no result: SRC1 TRFRET art, SRC3 TRFRET art) | PPARg SRC2 conf 30 | PPARg SRC1 ag 20 | PPARg SRC3 conf inactive
CC(=O)c1cccc(S(=O)(=O)N2CCN(c3nc4cc(C)cc(C)c4cc3C#N)CC2)c1	PPARg SRC-3 ag 38.7, PPARg SRC-1 ag 25.7 (no result: SRC1 TRFRET art, SRC3 TRFRET art) | PPARg SRC2 conf inactive | PPARg SRC1 ag inactive | PPARg SRC3 conf inactive
Cc1cccc(-c2ccc(C=Nc3c(C)n(C)n(-c4ccccc4)c3=O)o2)c1	TR-FRET SRC-2 ct 1999, PPARg SRC2 recr 30, PPARg SRC-3 ag 39, PPARg SRC-1 ag 23 (no result: SRC1 TRFRET art, SRC3 TRFRET art) | PPARg SRC2 conf inactive | PPARg SRC1 ag inactive | PPARg SRC3 conf inactive
Cn1c(=O)cc(SCC(=O)NCCC2=CCCCC2)c2ccccc21	none
COc1ccc(OC)c2c1sc(=NC(=O)C(C)(C)C)n2C	TR-FRET SRC-2 ct 4080, PPARg SRC2 recr 121, PPARg SRC-3 ag 32 (no result: SRC1 TRFRET art, SRC3 TRFRET art)
CC(=O)Oc1c(/C=C(\C#N)C(N)=O)[nH]c2ccccc12	PPARg SRC2 recr 22, PPARg SRC-1 ag 21 | PPARg SRC2 conf 22 | PPARg SRC1 ag inactive | PPARg SRC3 conf inactive
